Assay outcomes from PubChem.
Mtb FBA inh: Mtb FBA enzyme inhibitors, primary screen, biochemical, fluorescence, strain H37Rv | Fructose-bisphosphate aldolase (Mycobacterium tuberculosis (strain ATCC 25618 / H37Rv)), … | purified M. tuberculosis FBA, fluorescence read-out | inhibition, % at 1 µM | actives 2.3% (n = 360,000)
Target sequence (P9WQA3 whole entry, looked up): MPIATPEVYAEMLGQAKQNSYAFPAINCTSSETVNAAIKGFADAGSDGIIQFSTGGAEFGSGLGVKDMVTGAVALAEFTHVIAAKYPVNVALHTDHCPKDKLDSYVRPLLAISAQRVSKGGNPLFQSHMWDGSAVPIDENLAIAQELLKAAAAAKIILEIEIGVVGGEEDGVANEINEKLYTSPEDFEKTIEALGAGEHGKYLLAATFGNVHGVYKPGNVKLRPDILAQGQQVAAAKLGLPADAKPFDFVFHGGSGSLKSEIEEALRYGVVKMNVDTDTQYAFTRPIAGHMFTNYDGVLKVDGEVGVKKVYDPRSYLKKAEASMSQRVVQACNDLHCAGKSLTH
GDH-TPI counter-1: GDH-TPI coupling enzyme inhibitors, primary screen, artefact control for M. tuberculosis FBA inhibitor project, biochemical, absorbance, full deck | GDH-TPI coupled enzyme counterscreen, NADH absorbance | inhibition, % at 4.8 µM | actives 1.2% (n = 360,000); in the data active = inhibition above about 30%
Mtb BioA inh: M. tuberculosis BioA enzyme inhibitors, primary screen, biochemical, plate reader, single point, HTS. 7,8-diaminopelargonic acid synthase BioA (Mycobacterium tuberculosis). actives 0.096% (n = 360,000). purified M. tuberculosis BioA enzyme. inhibition, % at 9.99 µM; in the data active = inhibition above about 40%
Vc quorum ag: inducers of Vibrio cholerae quorum light production without autoinducers, primary screen, BH1578 luxS cqsA deficient, single point; activation, % at 18.7 µM; V. cholerae BH1578 lux reporter, luminescence, 6 h; actives 0.16% (n = 350,000); in the data active = activation mostly above about 9.7%, no sharp cut-off
Mtb FBA confirm: M. tuberculosis aldolase blockers, biochemical, fluorescence, strain H37Rv, confirmation. shares compounds with Mtb FBA inh. purified M. tuberculosis FBA, fluorescence read-out. inhibition, % at 1 µM. actives 78% (n = 5,600). AID 651616, 2012
GDH-TPI counter-2: GDH-TPI coupling enzyme inhibitors, artefact control for M. tuberculosis FBA inhibitor project, biochemical, fluorescence, high throughput. shares compounds with Mtb FBA inh. GDH-TPI coupled enzyme counterscreen. inhibition, % at 1 µM. actives 81% (n = 5,600). AID 652141, 2013; in the data active = inhibition above about 10%
GDH-TPI DR: GDH-TPI coupling enzyme inhibitors, dose response, artefact control for M. tuberculosis FBA inhibitor project, biochemical, fluorescence, IC50 | shares compounds with Mtb FBA inh | GDH-TPI coupled enzyme assay, artifact counterscreen | IC50, µM | actives 79% (n = 170); call rule not given here
Large screens that a line does not name were inactive (follow-up assays come after a bar, where shown). Most compounds without a hit are left out; they make up all but 3% or so of the library. Cut-off read from the data, not from the text of the source, unless noted: active = inhibition above about 27%; inactive = the rest.

COc1ccc(Nc2oc(-c3ccccc3)nc2C#N)cc1	none
Cc1cccc(C2=NN(c3ccccc3)[C@H](CO)[C@H]2c2ccc(F)cc2)c1	Mtb FBA inh 63 | Mtb FBA confirm 91 | GDH-TPI counter-2 61
Cc1cc(OC(C(=O)O)c2ccccc2)c2c(C)c(Cc3ccccc3)c(=O)oc2c1 (centres undefined)	Mtb FBA inh 45.8 | Mtb FBA confirm inactive | GDH-TPI counter-2 inactive
NNC(=O)c1sc(-c2ccccc2)cc1N	Mtb FBA inh 40.7 (no result: Mtb BioA inh) | Mtb FBA confirm inactive | GDH-TPI counter-2 inactive
CCn1cc(C(=O)NC(C)C)c(=O)c2cc(F)c(N3CCN(C(=O)c4ccco4)CC3)cc21	Mtb FBA inh 54.8 (no result: Mtb BioA inh) | Mtb FBA confirm 99.6 | GDH-TPI counter-2 69.7
Cc1cc(-c2ccc(F)cc2)nc2cc(C(N)=O)nn12	none (no result: Mtb BioA inh)
COc1ccc(-c2nc(C#N)c(NCc3ccccc3Cl)o2)cc1	none (no result: Mtb BioA inh)
COc1cccc(-n2c(O)c(C=Nc3c(C)n(C)n(-c4ccccc4)c3=O)c(=O)[nH]c2=O)c1	none (no result: Mtb BioA inh)
CC(=O)N(C)C[C@H]1Oc2cc(-c3cccc(C#N)c3)ccc2S(=O)(=O)N([C@H](C)CO)C[C@H]1C	none (no result: Mtb FBA inh, GDH-TPI counter-1, Vc quorum ag)
Cc1nc(C(=O)O)cc2c1[nH]c1ccccc12	Mtb FBA inh 85.4 | Mtb FBA confirm active | GDH-TPI counter-2 active
Cc1cc(OC(C)C(=O)NCC(O)c2ccccc2)c2c(C)c(C)c(=O)oc2c1 (centres undefined)	Mtb FBA inh 50.0 | Mtb FBA confirm 73.0 | GDH-TPI counter-2 45.0
CCC(=O)N/C(N)=N/c1nc(C)c2cc(OC)ccc2n1	Mtb FBA inh 40 | Mtb FBA confirm active | GDH-TPI counter-2 active
CCc1cc(=O)oc2cc(C)cc(OCC(=O)NCC(O)c3ccccc3)c12 (centres undefined)	Mtb FBA inh 55.6 | Mtb FBA confirm 197.6 | GDH-TPI counter-2 167.8
COc1ccc(C(=O)n2cnnc2N)cc1	none
CCOC(=O)COc1ccc2c3c(c(=O)oc2c1)CCCC3	Mtb FBA inh 32 | Mtb FBA confirm active | GDH-TPI counter-2 182
CC(C)NC(=O)Nc1ccc2c(c1)C(=O)N([C@@H](C)CO)C[C@@H](C)[C@@H](CN(C)C)O2	none (no result: Mtb FBA inh, GDH-TPI counter-1, Vc quorum ag)
Oc1ccc(C2=NN(c3ccccc3)C(c3ccc(F)cc3)C2)cc1 (centres undefined)	Mtb FBA inh 101 | Mtb FBA confirm 165 | GDH-TPI counter-2 148
CCOC(=O)C1CCCN(C(=O)c2cc(-c3ccco3)nc3ccccc23)C1 (centres undefined)	Mtb FBA inh 83.5 | Mtb FBA confirm active | GDH-TPI counter-2 157.3
CCOC(=O)c1sc2nc(CC(=O)OC)nc(NCc3ccco3)c2c1C	none
CCc1ccc(OCC(=O)Nc2ccc(-c3cc4ccccc4oc3=O)c(OC)c2)cc1	Mtb FBA inh 37.2 (no result: Mtb BioA inh) | Mtb FBA confirm 63.9 | GDH-TPI counter-2 45.8
C[C@@H]1CCCCO[C@@H](CN(C)C(=O)Nc2ccccc2)[C@@H](C)CN([C@H](C)CO)C(=O)c2cc(NS(=O)(=O)c3cn(C)cn3)ccc2O1	none (no result: Mtb FBA inh, GDH-TPI counter-1, Vc quorum ag)
Oc1cccc2c(NC(=S)Nc3ccc(SC(F)F)cc3)cccc12	Mtb FBA inh 30 (no result: Mtb BioA inh) | Mtb FBA confirm active | GDH-TPI counter-2 active
CCC/C(O)=N\S(=O)(=O)c1ccc(N=NN(C)C)cc1	none
Cc1ccc(S(=O)(=O)N[C@@H]2CCCN(Cc3cccc(OCCO)c3)C2)cc1	none (no result: Mtb FBA inh, GDH-TPI counter-1, Vc quorum ag)
COc1ccc(S(=O)(=O)Nc2ccc3c(c2)CC(=O)N([C@H](C)CO)C[C@H](C)[C@@H](CN(C)S(=O)(=O)c2ccc(Cl)cc2)O3)cc1	none (no result: Mtb FBA inh, GDH-TPI counter-1, Vc quorum ag)
Cc1nc(C(=O)NCCO)cc2c1[nH]c1ccccc12	none
